Test results: PubChem BioAssay AID1159580 (chemical genetic matrix, 2015)
Values joined by “and” are separate entries in the source; they are usually repeats but may differ in a detail not shown here. Equal entries are not always repeated. In all, about 5,500 compounds went through this assay and about 2,000 (36%) were called active. Inconclusive results (about 18%) are left out. Rule as the data show it: active = normalized growth mostly below about 0.91 (no sharp cut-off); inconclusive = no clear call, values can overlap the other calls; inactive = mostly above about 0.92. The list shows a part of the results.

Assay: chemical genetic growth profiling, strain panel (AID 1159580);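 also: tested at 20 µM; growth read once vehicle control cultures reached saturation at 30 °C; 1 = growth at the plate median or of vehicle wells; lower values mean less growth of the strain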
Conditions: S. cerevisiae deletion strains, growth OD

Measured: normalized growth

C[n+]1cc2c3c(ccc2c2ccc4cc5c(cc4c21)OCO5)OCO3
0.0584 (active) and 0.981 (inactive): locus YHR030C, strain SLT2, stronger effect = lower value
0.073 (active) and 0.976 (inactive): locus YJL095W, strain BCK1, stronger effect = lower value
inactive: locus YBR171W, strain sec66, stronger effect = lower value 0.983 | locus YDL185W, strain tfp1, stronger effect = lower value 0.914 | locus YDR001C, strain nth1, stronger effect = lower value 0.928 | locus YDR069C, strain doa4, stronger effect = lower value 0.902 | locus YDR195W, strain ref2 1.09 | locus YER002W, strain NOP16, stronger effect = lower value 1.01 | locus YGL167C, strain pmr1, stronger effect = lower value 0.974 | locus YHR079C, strain IRE1, stronger effect = lower value 0.985 | locus YJL154C, strain vps35, stronger effect = lower value 0.962 | locus YJR066W, strain TOR1, stronger effect = lower value 0.931 | locus YKL009W, strain mrt4, stronger effect = lower value 0.922 | locus YKL068W, stronger effect = lower value 0.964 | locus YLR113W, strain HOG1, stronger effect = lower value 0.951 | locus YLR384C, strain iki3, stronger effect = lower value 0.97 | locus YMR231W, strain pep5, stronger effect = lower value 0.991 | locus YNL183C, strain NPR1, stronger effect = lower value 0.923 | locus YNL271C, strain bni1, stronger effect = lower value 0.92 | locus YNL298W, strain CLA4, stronger effect = lower value 0.951 | locus YNL322C, strain KRE1 (second series), stronger effect = lower value 1 | locus YNR049C, strain mso1, stronger effect = lower value 0.964 | locus YOL012C, strain htz1 0.232 | locus YOR231W, strain MKK1, stronger effect = lower value 0.96 | locus YPL256C, strain CLN2, stronger effect = lower value 0.969 | locus YPR141C, strain kar3, stronger effect = lower value 0.971
active: locus YAL013W, strain DEP1, stronger effect = lower value 0.06 and 0.0669 | locus YAL021C, strain ccr4, stronger effect = lower value 0.823 | locus YAL026C, strain drs2, stronger effect = lower value 0.657 | locus YAL030W, strain snc1, stronger effect = lower value 0.676 | locus YBL061C, strain skt5, stronger effect = lower value 0.627 | locus YBR009C, strain hhf1, stronger effect = lower value 0.268 | locus YBR021W, strain FUR4, stronger effect = lower value 0.146 | locus YBR023C, strain chs3, stronger effect = lower value 0.592 | locus YBR229C, strain ROT2, stronger effect = lower value 0.0617 | locus YBR231C, strain swc5, stronger effect = lower value 0.326 | locus YBR279W, strain paf1, stronger effect = lower value 0.674 | locus YCL011C, strain gbp2, stronger effect = lower value 0.34 | locus YCL016C, strain dcc1, stronger effect = lower value 0.535 | locus YCL029C, strain bik1, stronger effect = lower value 0.0684 | locus YCL061C, strain MRC1, stronger effect = lower value 0.672 | locus YCL069W, strain vba3, stronger effect = lower value 0.596 | locus YCR088W, strain abp1, stronger effect = lower value 0.802 | locus YDL005C, strain med2, stronger effect = lower value 0.711 | locus YDL035C, strain GPR1, stronger effect = lower value 0.057 | locus YDL040C, strain nat1, stronger effect = lower value 0.858 | locus YDL074C, strain BRE1, stronger effect = lower value 0.0875 | locus YDL101C, strain DUN1, stronger effect = lower value 0.0699 | locus YDL134C, strain PPH21, stronger effect = lower value 0.0603 | locus YDL192W, strain arf1, stronger effect = lower value 0.0735 | locus YDR101C, strain arx1, stronger effect = lower value 0.0711 | locus YDR137W, strain rgp1, stronger effect = lower value 0.692 | locus YDR150W, strain NUM1, stronger effect = lower value 0.0564 | locus YDR159W, strain sac3, stronger effect = lower value 0.62 | locus YDR162C, strain NBP2, stronger effect = lower value 0.0557 | locus YDR297W, strain sur2, stronger effect = lower value 0.609 | locus YDR318W, strain mcm21, stronger effect = lower value 0.0705 | locus YDR334W, strain swr1, stronger effect = lower value 0.46 | locus YDR335W, strain msn5, stronger effect = lower value 0.714 | locus YDR363W, strain ESC2, stronger effect = lower value 0.0888 | locus YDR388W, stronger effect = lower value 0.0658 | locus YDR392W, strain spt3, stronger effect = lower value 0.11 | locus YDR502C, strain sam2, stronger effect = lower value 0.0731 | locus YEL003W, strain gim4, stronger effect = lower value 0.668 | locus YEL037C, strain rad23, stronger effect = lower value 0.797 | locus YEL061C, strain CIN8 (second series), stronger effect = lower value 0.7 | locus YEL061C, strain CIN8, stronger effect = lower value 0.0546 | locus YER015W, strain faa2, stronger effect = lower value 0.516 | locus YER016W, strain bim1, stronger effect = lower value 0.788 | locus YER110C, stronger effect = lower value 0.0876 | locus YER111C, strain swi4, stronger effect = lower value 0.847 | locus YER155C, strain BEM2 (second series), stronger effect = lower value 0.442 | locus YER155C, strain BEM2, stronger effect = lower value 0.0755 | locus YER167W, strain BCK2, stronger effect = lower value 0.0605 | locus YFR010W, strain ubp6, stronger effect = lower value 0.898 | locus YGL078C, strain dbp3, stronger effect = lower value 0.907 | locus YGL086W, strain mad1, stronger effect = lower value 0.0683 | locus YGL173C, strain kem1, stronger effect = lower value 0.772 | locus YGL227W, strain vid30, stronger effect = lower value 0.519 | locus YGL240W, strain doc1, stronger effect = lower value 0.396 | locus YGL248W, strain PDE1, stronger effect = lower value 0.0602 | locus YGL253W, strain hxk2, stronger effect = lower value 0.501 | locus YGR078C, strain PAC10, stronger effect = lower value 0.0588 | locus YGR135W, strain pre9, stronger effect = lower value 0.0753 | locus YGR229C, strain SMI1, stronger effect = lower value 0.0651 | locus YGR252W, strain gcn5, stronger effect = lower value 0.18 | locus YHR013C, strain ard1, stronger effect = lower value 0.319 | locus YHR027C, strain rpn1, stronger effect = lower value 0.73 | locus YHR079C, strain IRE1 (second series), stronger effect = lower value 0.0663 | locus YHR094C, strain hxt1, stronger effect = lower value 0.0664 | locus YHR129C, strain ARP1, stronger effect = lower value 0.0634 | locus YHR142W, strain chs7, stronger effect = lower value 0.348 | locus YHR200W, strain rpn10, stronger effect = lower value 0.0675 | locus YIL066C, strain RNR3, stronger effect = lower value 0.0586 | locus YIL073C, strain SPO22, stronger effect = lower value 0.133 | locus YIL125W, strain kgd1, stronger effect = lower value 0.915 | locus YIR030C, strain dcg1, stronger effect = lower value 0.0697 | locus YJL092W, strain hpr5, stronger effect = lower value 0.793 | locus YJL095W, strain BCK1 (second series), stronger effect = lower value 0.467 | locus YJL115W, strain asf1, stronger effect = lower value 0.881 | locus YJL129C, strain trk1, stronger effect = lower value 0.309 | locus YJL134W, strain LCB3, stronger effect = lower value 0.0573 | locus YJL164C, strain tpk1, stronger effect = lower value 0.363 | locus YJL166W, strain qcr8, stronger effect = lower value 0.242 | locus YJL168C, strain set2, stronger effect = lower value 0.0819 | locus YJL187C, strain SWE1 (second series), stronger effect = lower value 0.0606 | locus YJL187C, strain SWE1, stronger effect = lower value 0.618 | locus YJR043C, strain POL32, stronger effect = lower value 0.0783 | locus YJR075W, strain HOC1, stronger effect = lower value 0.0715 and 0.0688 | locus YKL085W, strain MDH1 (second series), stronger effect = lower value 0.921 | locus YKL085W, strain MDH1, stronger effect = lower value 0.921 | locus YKL160W, strain elf1, stronger effect = lower value 0.548 | locus YKL190W, strain CNB1, stronger effect = lower value 0.0545 | locus YKR001C, strain vps1, stronger effect = lower value 0.0723 | locus YKR026C, strain gcn3, stronger effect = lower value 0.843 | locus YKR091W, strain srl3, stronger effect = lower value 0.914 | locus YLL001W, strain dnm1, stronger effect = lower value 0.639 | locus YLL026W, stronger effect = lower value 0.549 | locus YLL041C, strain sdh2, stronger effect = lower value 0.778 | locus YLR027C, strain aat2, stronger effect = lower value 0.379 | locus YLR039C, strain RIC1, stronger effect = lower value 0.101 | locus YLR058C, strain SHM2, stronger effect = lower value 0.0596 | locus YLR102C, strain apc9, stronger effect = lower value 0.0679 | locus YLR221C, strain rsa3, stronger effect = lower value 0.562 | locus YLR258W, strain gsy2, stronger effect = lower value 0.502 | locus YLR262C, strain YPT6 (second series), stronger effect = lower value 0.827 | locus YLR262C, strain YPT6, stronger effect = lower value 0.123 | locus YLR268W, strain sec22, stronger effect = lower value 0.0776 | locus YLR320W, strain mms22, stronger effect = lower value 0.375 | locus YLR330W, strain CHS5, stronger effect = lower value 0.0586 | locus YLR342W, strain FKS1 (second series), stronger effect = lower value 0.0743 | locus YLR342W, strain FKS1, stronger effect = lower value 0.349 | locus YLR357W, strain rsc2, stronger effect = lower value 0.844 | locus YLR370C, strain arc18, stronger effect = lower value 0.762 | locus YLR371W, strain rom2, stronger effect = lower value 0.0708 | locus YLR418C, strain cdc73, stronger effect = lower value 0.107 | locus YML016C, strain PPZ1, stronger effect = lower value 0.0598 | locus YML032C, strain rad52, stronger effect = lower value 0.0764 | locus YML120C, strain ndi1, stronger effect = lower value 0.582 | locus YML124C, strain tub3, stronger effect = lower value 0.0684 | locus YMR058W, strain fet3, stronger effect = lower value 0.592 | locus YMR078C, strain ctf18, stronger effect = lower value 0.0819 | locus YMR125W, strain sto1, stronger effect = lower value 0.462 | locus YMR129W, stronger effect = lower value 0.779 | locus YMR205C, strain PFK2, stronger effect = lower value 0.273 | locus YMR223W, strain ubp8, stronger effect = lower value 0.077 | locus YMR307W, strain GAS1, stronger effect = lower value 0.145 and 0.0622 | locus YNL067W, strain RPL9B, stronger effect = lower value 0.0573 | locus YNL071W, strain lat1, stronger effect = lower value 0.0942 | locus YNL175C, strain NOP13, stronger effect = lower value 0.0763 | locus YNL197C, strain WHI3, stronger effect = lower value 0.0898 | locus YNL209W, strain ssb2, stronger effect = lower value 0.623 | locus YNL224C, strain SQS1, stronger effect = lower value 0.0906 | locus YNL233W, strain BNI4, stronger effect = lower value 0.0657 | locus YNL248C, strain rpa49, stronger effect = lower value 0.688 | locus YNL250W, strain rad50, stronger effect = lower value 0.839 | locus YNL307C, strain MCK1, stronger effect = lower value 0.0755 | locus YNL322C, strain KRE1, stronger effect = lower value 0.0622 | locus YNR052C, strain pop2, stronger effect = lower value 0.085 | locus YOL006C, strain TOP1, stronger effect = lower value 0.135 | locus YOL147C, strain pex11, stronger effect = lower value 0.0667 | locus YOR001W, strain rrp6, stronger effect = lower value 0.823 | locus YOR061W, strain CKA2, stronger effect = lower value 0.0586 | locus YOR069W, strain VPS5, stronger effect = lower value 0.0593 | locus YOR070C, strain gyp1, stronger effect = lower value 0.413 | locus YOR080W, strain dia2, stronger effect = lower value 0.825 | locus YOR083W, strain WHI5 (second series), stronger effect = lower value 0.0851 | locus YOR083W, strain WHI5, stronger effect = lower value 0.475 | locus YOR106W, strain vam3, stronger effect = lower value 0.315 | locus YOR136W, strain idh2, stronger effect = lower value 0.0832 | locus YOR144C, strain elg1, stronger effect = lower value 0.0651 | locus YOR184W, strain ser1, stronger effect = lower value 0.0766 | locus YOR265W, strain rbl2, stronger effect = lower value 0.5 | locus YOR270C, strain vph1, stronger effect = lower value 0.38 | locus YOR290C, strain snf2, stronger effect = lower value 0.412 | locus YOR316C, strain cot1, stronger effect = lower value 0.0661 | locus YPL051W, strain arl3, stronger effect = lower value 0.512 | locus YPL055C, strain LGE1, stronger effect = lower value 0.0742 and 0.092 | locus YPL078C, strain atp4, stronger effect = lower value 0.538 | locus YPL106C, strain sse1, stronger effect = lower value 0.741 | locus YPL240C, strain hsp82, stronger effect = lower value 0.58 | locus YPR119W, strain clb2, stronger effect = lower value 0.07 | locus YPR163C, strain tif3, stronger effect = lower value 0.0761 | locus YPR167C, strain met16, stronger effect = lower value 0.0704 | strain wtn01, stronger effect = lower value 0.067
